According to PubChem BioAssay AID1053188 (Broad Institute, 2014):
Values joined by “and” are separate entries in the source; they are usually repeats but may differ in a detail not shown here. Equal entries are not always repeated. Out of some 83,000 compounds screened, about 780 (0.94%) were called active. The sample as a whole holds a higher share of actives than the screen did. Values without a mark were called inactive.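 Rule for the calls: active = mean inhibition of at least 50% with a set share of replicates also reaching that level; inconclusive = no clear call, values can overlap the other calls; inactive = the rest.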

experiment: CD40 pathway blockade in BL2 B cells – cell-based, luciferase reporter, single point, primary screen (AID 1053188); details: BL2 NF-kB luciferase reporter, CD40L-induced, 4 h; at 10 µM; active compounds read high;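 note: 0% = neutral control wells and 100% = IKK inhibitor VII at 50 µM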

| Structure (SMILES) | inhibition |
| --- | --- |
| N=c1ccccn1Cc1ccccc1 | 5.42% |
| CCC(C)(O)C(=O)OC1C(=O)OC2CC3C(C)=CC(=O)C(O)C3(C)C3C4(O)OCC23C1C(C)C4O (stereo not given) | 107% (active) |
| Cc1nc2ccc(N3CCN(C)CC3)cc2nc1C | -20.7% |
| CCOC(=O)C1(CCc2ccccc2)CCN(Cc2ccco2)CC1 | 11.2% |
| Cc1cc(C(=O)OCC(=O)Nc2c(F)cccc2F)c(C)n1C1CC1 | -11.1% |
| c1ccc(CC2CCCCN2)cc1 (stereo not given) | -1.33% |
| Cc1nn(-c2ccccc2)c(C)c1NC(=O)COC(=O)Cc1ccccc1 | 3.56% |
| CC(=O)OC1C2(CC3N4C(=O)C5(CO)SSC4(CC31O)C(=O)N5C)OC(C)C(C)(C)C2=O (stereo not given) | 107% (active) |
| CC(=O)N1C[C@@H]2C(c3ccc(Br)cc3)[C@H](C1)N2C (stereo not given in full) | -3.1% and 2.67% |
| Cc1ccc(C(C)C)c(OCC(=O)N2CCN(CC(=O)N3CCOCC3)CC2)c1 | -7.63% |
